Source: PubChem BioAssay
Most compounds without a hit are left out; they make up all but 3.3% or so of the library.
AmpC no deterg – AmpC beta-lactamase inhibition without detergent; AmpC nitrocefin hydrolysis, absorbance 480 nm, 0.0001% Triton; 330,000 tested, 0.52% active; Potency, µM (series often up to 57.1 µM), for the others: top-dose activity change, negative = inhibition, most hits filed as inhibitors; P00811;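 also: plate controls were no compound for no effect and no enzyme for full effect; nearly all actives have a fitted effect of over 20% in size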
Target sequence (P00811 whole entry, looked up): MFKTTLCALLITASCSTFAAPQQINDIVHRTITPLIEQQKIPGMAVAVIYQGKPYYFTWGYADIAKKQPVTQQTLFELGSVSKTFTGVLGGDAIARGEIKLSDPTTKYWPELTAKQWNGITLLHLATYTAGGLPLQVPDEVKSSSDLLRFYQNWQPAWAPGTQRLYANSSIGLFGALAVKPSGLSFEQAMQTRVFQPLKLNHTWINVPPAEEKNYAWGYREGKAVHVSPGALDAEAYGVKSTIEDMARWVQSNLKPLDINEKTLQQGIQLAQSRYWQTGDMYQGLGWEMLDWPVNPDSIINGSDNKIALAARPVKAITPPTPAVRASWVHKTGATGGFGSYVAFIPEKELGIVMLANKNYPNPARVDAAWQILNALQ
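20 mM phosphate pH 7.0 + 0.01% (detergent screen) or 0.0001% Triton X-100; 5.3 nM AmpC reagent; cpd preinc 15 min RT; nitrocefin (800 uM stock) to start; A480 q20 s × 4 min; Activity was normalised to no-enzyme and no-compound control wells.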
Sm TGR inh – S. mansoni TGR enzyme inhibition. Q962Y6. purified TGR, DTNB reduction, TNB absorbance 405 nm. Potency, µM (top dose mostly 114 µM), inactives show at the highest dose activity change, negative = inhibition, actives largely listed as inhibitors. 360,000 tested, 3% active. AID 485364; also: nearly all actives have a fitted effect of over 60% in size
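TGR 20 nM + NADPH 100 uM (dispensed conc.), cpd preinc 15 min RT; start with NADPH (500 uM addition) then DTNB (15 mM addition). Kinetic TNB absorbance, 405 nm filter. Four-parameter Hill fit across titration.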
AmpC detergent – blocks E. coli AmpC beta-lactamase in detergent assay. 370,000 tested, 0.041% active. AmpC hydrolysis of nitrocefin, absorbance 480 nm, 0.01% Triton. P00811. AID 485294. Potency, µM (top dose mostly 114 µM), for the others: at the top dose activity change, negative = inhibition, most hits filed as inhibitors;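 also: 0% = no-compound wells and -100% = no-enzyme wells; nearly all actives have a fitted effect of over 25% in size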
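AmpC (5.3 nM in the dispensed reagent) in 20 mM phosphate pH 7.0 with 0.01% (detergent screen) or 0.0001% Triton X-100 was preincubated with compounds for 15 min at room temperature. Nitrocefin was then added from an 800 uM solution, and hydrolysis was followed at 480 nm.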
Active calls of the source: *; ? = inconclusive; . = not tested or not shown; [ ] = another dose, or the depositor's remark. Calls follow the shape of the dose curve; as a rule, active = well fitted curve in the direction sought with a large enough effect; inconclusive = small, poorly fitted or top-dose-only effect, or another doubt; inactive = no such curve, though single readings can be large; an effect the other way counts as inactive or inconclusive. Unless noted, % is scaled to controls: 0 for no effect and ±100 for the full control effect; potency is read from the fitted curve at half-maximal effect.

SMILES	AmpC no deterg	Sm TGR inh	AmpC detergent
Cn1nc(C(C)(C)C)c([N+](=O)[O-])c1C(=O)NC1CCCCC1	-8.8%	2.1%	6.8%
O=C(Nc1ccc(Br)cc1)C(Cc1ccccc1)NS(=O)(=O)c1cccc2nsnc12 (configuration not stated)	.	10.1%	0.5%
Cc1onc(-c2ccccc2)c1C(=O)Nc1ccncc1	-11.9%	5.2%	?
Cc1cccc(NC(=O)CN2C(=O)N/C(=C/c3cc(C)n(C)c3C)C2=O)c1	0.0%	25.1µM*	-5.5%
Cc1cc(C)n2ncc(C(=O)O)c2n1	-12.3%	-2.6%[57.1 µM]	3.6%
COc1ccc(S(=O)(=O)n2ccc(C(C)Oc3ccc(-c4ccccc4)c(F)c3)n2)cc1 (configuration not stated)	0.398µM*	8.8%	2.8%
O=C(O)c1cc(-c2ccc(-c3c(-c4ccc5c(c4)OCO5)noc3-c3ccsc3)cc2)nc2ccccc12	-49.2%	-3.1%	-13.8%
O=C(CCN1CCN(c2ccccc2)CC1)N/N=C/c1ccc([N+](=O)[O-])o1	-58.7%	31.6µM*	-7.5%
O=C(Cn1c(=O)oc2cc(S(=O)(=O)N3CCCC3)ccc21)N1CCN(c2ccccn2)CC1	7.94µM*	-4.1%	?
C/C=C\C=C/C(=O)Nc1cccc(C2=NOC3(C2)C[C@@H](C(N)=O)N(C(=O)/C=C/CC)C3)c1 (some centres not stated)	82.4%	1.78µM*	2.3%
O=C(NC1CCCCC1)C(c1cccnc1)N(C(=O)CCl)c1ccc(F)cc1 (configuration not stated)	90.2%	-5.4%	-5.2%
CCCCN1C(=O)C2Cc3c([nH]c4ccccc34)CN2C1=S (configuration not stated)	-41.1%	?	-0.5%
CSc1cccc(NC(=O)/C=C/c2ccco2)c1	-57.4%	1.12µM*	-2.9%
CCOC(=O)c1sc(NC(=O)C(C)(C)C)cc1C	10µM*	-1.7%	?
Cc1cc(C(=O)O)ccc1-c1ccc(/C=C2\SC(=O)N(CC(=O)Nc3ccc4c(c3)OCO4)C2=O)o1	-46.1%	?	-12.6%
O=C(NCc1ccc(Cl)cc1)c1cc2cccc3c2n1CCS3	.	-4.1%	1.5%
Oc1ccc(NC(=S)Nc2ccccc2)cc1	-24.3%	-6.4%	-10.1%
COc1ccc(C(=O)NNC(=O)CSc2nc3c([nH]2)c(=O)n(C)c(=O)n3C)cc1	-23.8%	0.8%	-0.7%
CC1CCN(C2CC(=O)N(c3ccccc3)C2=O)CC1 (configuration not stated)	-17.7%	28.2µM*	4.2%
CCOC(=O)C(N)CSC1CC(=O)N(c2ccc(C(=O)OC)cc2)C1=O (configuration not stated)	-4.1%	?	?
Cc1cccc(OCCSc2nc3ccccc3n2CC(=O)N2CCOCC2)c1	.	37.5%	8.2%
Cc1ccc2cc(CN(C(=O)c3ccco3)c3cccc(C)c3C)c(=O)[nH]c2c1	-25.9%	12.6µM*	4.4%
COc1ccc(NS(=O)(=O)c2ccc(NC(=O)c3ccccc3Br)cc2)nn1	-19.0%	-1.2%	-1.3%
COc1ccc(N2CCC(CNC(=S)Nc3ccc(C)cc3C)C2)cc1 (configuration not stated)	-25.8%	-1.8%	7.5%
O=C(O)c1ccc2c(c1)C1C=CCC1C(c1cc3c(cc1Br)OCO3)N2 (configuration not stated)	-52.1%	-9.6%	5.6%
SMILES	AmpC no deterg	Sm TGR inh	AmpC detergent
COc1ccc(C(=O)OCC(=O)Nc2nc3c(F)c(F)c(F)cc3s2)cc1OC	-12.5%	-16.2%	3.4%
CN(C)S(=O)(=O)c1cccc(NC(=O)COC(=O)c2ccc(Br)o2)c1	-18.2%	7.0%	-3.4%
O=[N+]([O-])c1ccc(/C=N/N=C/c2ccc([N+](=O)[O-])o2)o1	-23.3%	10µM*	4.2%
O=C(NCc1ccco1)/C(=C\c1ccco1)NC(=O)c1cccs1	-31.8%	28.2µM*	-1.8%
COc1ccc(OC)c(-c2noc(N3CCN(c4cc(C)ccc4C)CC3)n2)c1	.	-2.3%	-4.4%
O=C1CC(SCc2nc3ccccc3[nH]2)C(=O)N1c1ccc(F)c(Cl)c1 (configuration not stated)	-18.2%	39.8µM*	-8.4%
CCOC(=O)c1oc2ccc(Br)cc2c1COC(=O)C1=COCCO1	-4.1%	-2.9%	-5.8%
Cc1ccc(NC(=O)CSCC(=O)N2CCN(C(=O)c3ccco3)CC2)cc1	-15.8%	-8.6%	-16.4%
N#Cc1cc(C(=O)c2cc(Br)ccc2O)cn(C2CCCCC2)c1=O	-46.8%	-35.1%	-8.7%
O=C(CSc1nnc(Nc2ccccc2F)s1)NCc1ccco1	-32.1%	50.1µM*	-10.7%
O=C(CSc1nc2ccccc2[nH]1)NCc1ccco1	-6.3%	0.0%	?
